A selection: hits, their analogues and other compounds. The true share with any hit is near 13%.
Shiga inhibitor: A qHTS for Small Molecule Inhibitors of Shiga Toxin; inhibition, % at 38.7 µM; 290,000 compounds, 9.2% hits; Vero cells, Shiga toxin protein synthesis inhibition reporter; AID 2315, 2010; in the data active means inhibition mostly above about 28%, no sharp cut-off; inactive means mostly below about 43%; further: 0% is about no effect
LASV entry inh: qHTS for Inhibitors of binding or entry into cells for Lassa Virus | Lassa virus pseudotype entry inhibition, cell reporter | Potency, µM (series often up to 37.9 µM), for inactives: top-dose activity change, negative = inhibition, most hits filed as inhibitors | 300,000 compounds, 1.2% hits | AID 540256, 2011; calls by dose curve; tested in HEK293 cells; further: potency means the concentration at half of the fitted maximal effect; on the % scale 0 is the no-effect control and ±100 the full control effect; nearly all actives have a fitted effect of over 50% in size
Cycloheximide cs: Cycloheximide Counterscreen for Small Molecule Inhibitors of Shiga Toxin; cell reporter, cycloheximide protein synthesis inhibition counterscreen; max response, %; 300,000 compounds, 12% hits; AID 2314, 2010; in the data active means max response mostly above about 13%, no sharp cut-off; inactive means mostly below about 14%; further: read at 38.3 µM for the half of the compounds with a filed dose; 0% is about no effect
MARV entry inh: qHTS for inhibitors of binding or entry into cells for Marburg Virus; Marburg virus pseudotyped entry inhibition, cell reporter; Potency, µM (series often up to 37.8 µM), without a hit: at the highest dose activity change, negative = inhibition, usual class: inhibitors; 300,000 compounds, 1.8% hits; AID 540276, 2011; calls by dose curve; tested in HEK293 cells; further: potency means the concentration at half of the fitted maximal effect; on the % scale 0 is the no-effect control and ±100 the full control effect
HCV inhibitor: qHTS Assay for Inhibitors of Hepatitis C Virus (HCV) | Potency, µM (doses to about 41.8 µM), for inactives: at the highest dose activity change, negative = inhibition, hits mostly inhibitors | Huh7.5.1 HCVcc-Cre infection, luciferase reporter, 44 h | 340,000 compounds, 3.4% hits | AID 651820, 2012; active means well fitted inhibition curve with a large enough effect; inconclusive means small, poorly fitted or top-dose-only effect, or another doubt; inactive means no such curve, though single readings can be large or run the other way; further: potency means the concentration at half of the fitted maximal effect; on the % scale 0 is the no-effect control and ±100 the full control effect
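After 44 h co-culture of compound, cells and HCVcc-Cre (~0.5 moi), substrate is added for 15 min at room temperature and luciferase measured over 15 sec. Cells were seeded at 1,000/well and pre-cultured 4 h.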
FMDV antiviral: High Throughput Screening for Foot and Mouth Disease Virus Antivirals | FMDV antiviral cell-based qHTS | Potency, µM (doses to about 57.9 µM), for the others: top-dose activity change, negative = inhibition, most hits filed as inhibitors | 410,000 compounds, 1.2% hits | AID 1159524, 2015; calls by dose curve; tested in HEK293T cells; further: read-out not given here; potency means the concentration at half of the fitted maximal effect; on the % scale 0 is the no-effect control and ±100 the full control effect; nearly all actives have a fitted effect of over 45% in size
Numbers without * were called inactive; ? = inconclusive; nt = no result given; [ ] = remark or other dose.

SMILES	Shiga inhibitor	LASV entry inh	Cycloheximide cs	MARV entry inh	HCV inhibitor	FMDV antiviral
CC(=O)Nc1ccc2c(c1)C(=O)c1ccccc1C2=O	83.6*	4.1%	51.1*	3.3%	10µM*	57.0%
N#Cc1c(NC(=O)c2ccc(Cn3cc(Br)cn3)o2)sc2c1CCCCC2	102.7	3.0%	38.8*	-29.6%	?	0.1%
O=C(c1ccc(-c2nc3ccccc3s2)s1)N1CCOCC1	-4.2	3.55µM*	-2.2	?	?	8.91µM*
COc1nc(OC)nc(N2CCC(C(=O)NC3CCCCCC3)CC2)n1	-12.7	-19.4%	1.3	2.4%	?	-16.5%
OCCNCCCCSc1ccc(Cl)cc1	15.5	nt	8.5	nt	10µM*	-9.8%
Cc1cc(C)n2ncc(-c3cccc(Br)c3)c2n1	55.0*	20.9%[46.1 µM]	64.6*	?	-5.9%	13.6%
COC(=O)CCC(=O)Nc1nc(-c2ccccc2)cs1	nt	nt	nt	nt	-11.2%	16.1%
CCOc1ccc(N(CC(=O)NCc2ccco2)C(=O)CCC(=O)Nc2nccs2)cc1	-10.8	-4.7%	-3.9	?	25.1%	12.6%
CCC(C)NC(=O)CSc1ccc(S(=O)(=O)N(C)C2CCCCC2)cn1 (stereo unspecified)	nt	3.98µM*	nt	?	?	-28.9%
Cc1ccc2c(c1)N(C(=O)CCC(=O)NCCCN(C)Cc1ccccc1)CCO2	-4.0	nt	1.2	nt	2.3%	-24.3%
Cc1cccc2nc(-c3ccco3)c(Nc3ccc4c(c3)OCO4)n12	24.3	?	30.7*	?	17.6%	-16.0%
CCOC(=O)C1CCCN(CC(=O)c2ccc(F)cc2)C1 (stereo unspecified)	3.7	?	-1.2	17.4%	31.8%	16.6%
Nc1ccccc1N=c1ssnc1Cl	55.1*	11.2%[46.1 µM]	18.8	28.3%[46.1 µM]	?	20.6%
CCN(CC)c1ccc(/C=N/NC(=O)c2cccc(N3CCCC3=O)c2)cc1	42.0*	9.2%[46.1 µM]	22.9*	?	-22.9%	24.4%
CN(Cc1ccccc1)C(=O)c1cccc(NC(=O)Cc2ccc(NC(=O)C3CCN(C(=O)CCc4ccccc4)CC3)cc2)c1	nt	nt	nt	nt	2.24µM*	17.8µM*
O=C(N[C@@H](Cc1c[nH]c2ccccc12)C(=O)O)C1CCN(S(=O)(=O)c2cccs2)CC1	14.8	nt	-2.0	nt	5.7%	0.0%
CC(C)NC(=O)NC(=O)CN1C(=O)NC2(CCc3ccccc3C2)C1=O (stereo unspecified)	2.6	?	-1.8	4.0%[46.1 µM]	-2.5%	-8.6%
O=C(COc1cccc(F)c1)NNC(=O)Cc1ccc(S(=O)(=O)N2CCOCC2)s1	nt	nt	nt	nt	1.3%	-1.1%
COc1ccc(CNC(=O)CSc2nc3cccnc3s2)cc1	17.5	nt	15.0*	nt	9.0%	25.6%
COC(=O)c1cnn(-c2ccc(F)cc2F)c1/C=N/NC(N)=S	24.1	nt	0.5	nt	10µM*	?
CN(CCOc1ccc(Cl)cc1)Cc1cccc(S(=O)(=O)N(C)C)c1	2.5	?	-1.7	?	?	?
CCOC(=O)c1[nH]c2ccccc2c1N=CN(C)C	nt	6.4%	nt	11.5%	-9.9%	22.8%
COC(=O)C1=C(c2cccc(OCc3ccccc3)c2)C[C@@H]2CC[C@H]1N2C(=O)NCc1cccc(OC)c1	nt	nt	nt	nt	?	-16.0%
Nc1nc2ccccc2n1C(=O)c1ccccc1	-14.2	nt	2.5	nt	-10.7%	-45.5%
CCOC(=O)c1c(NC(=O)CSc2nc3ccc(C)cc3[nH]2)sc2c1CC(C)(C)NC2(C)C	nt	10µM*	nt	?	6.31µM*	-22.6%
COc1ccc(Cl)cc1-c1nc(SCC(=O)NCC2CCCO2)n[nH]1 (stereo unspecified)	nt	nt	nt	nt	-14.4%	-23.0%
COc1cc(NC(=O)c2cnc(NCc3ccccc3)nc2C)cc(OC)c1OC	-7.3	-25.5%[46.1 µM]	-1.9	?	3.55µM*	0.0%
COC(=O)c1ccc(NC(=O)CSc2nnc(C)n2-c2ccccc2)cc1	11.5	5.8%	4.3	-9.7%	-6.1%	3.7%
O=C(Nc1cccc(F)c1)c1cccnc1	-8.1	nt	-2.8	nt	-2.6%	6.5%
Cc1ccc(NC(=O)c2cc(-c3ccco3)on2)cc1	132.7*	1.0%	40.9*	?	1.9%	47.5%
